# TDP1 cell noCPT: qHTS for Inhibitors of human tyrosyl-DNA phosphodiesterase 1 (TDP1): qHTS in cells in absence of CPT | DT40 Tdp1-/- hTDP1 cells, no CPT, ATP luminescence, 48 h | Potency, µM (top dose mostly 46.2 µM), for inactives: at the highest dose activity change, negative = growth inhibition, hits mostly inhibitors | 420,000 compounds, 15% hits; also: potency is read from the fitted curve at half-maximal effect; nearly all actives have a fitted effect of over 55% in size
#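 Seeded 400 DT40-hTDP1 cells/well (vehicle DMSO, no 20 nM CPT); pinned compounds; ≥48 hr at 37 °C; CellTiter-Glo luminescence as viability measure.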
# HT1080NT lethal: kills 2HG-producing HT-1080-NT fibrosarcoma cells; 360,000 compounds, 1.6% hits; HT-1080-NT fibrosarcoma viability, CellTiter-Glo ATP luminescence, 48 h; Potency, µM (series often up to 46.1 µM), without a hit: top-dose activity, negative = less viability, actives largely listed as cytotoxic;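 also: NT is the 2HG producing partner of a matched IDH1 knockdown line; potency is read from the fitted curve at half-maximal effect; 0% = DMSO-treated cells and -100% = media-only wells without cells; nearly all actives have a fitted effect of over 55% in size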
#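 HT-1080-NT; 750 cells/well; 5% FBS RPMI; 48 h compound, 37 degrees C; CellTiter-Glo luminescence; curve fitting and curve-class assignment.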
# ELG1 repair inh: ELG1-dependent DNA repair inhibition | AID 504467 | HEK293T ELG1-luciferase reporter, luminescence, 16 h; DNA damage induced by 5-fluorouridine | Potency, µM (highest dose often 46.1 µM), for inactives: at the highest dose activity change, negative = inhibition, usual class: inhibitors | 330,000 compounds, 2.3% hits; also: potency is read from the fitted curve at half-maximal effect; nearly all actives have a fitted effect of over 55% in size
#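 Cells (2,000 per well) received 5-fluorouridine plus test compound or DMSO and were incubated 16 hr at 37 °C, 5% CO2. Luciferase activity was read by luminescence 30 min after ONE-Glo addition; signal suppression marked inhibition of damage-induced ELG1 function.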
# IL1B secr inh: inhibitors of inflammasome signaling (IL-1 beta secretion) | THP-1 LPS/ATP IL-1B secretion, AlphaLISA, 16 h; active compounds read low | activity change, % at 57.5 µM | 360,000 compounds, 4.7% hits | AID 743279; in the data active = activity change below about -50%; inconclusive = mostly about -30% to -49%
#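 THP-1 cells pretreated 1 hr with compounds (up to 57.5 uM final), then stimulated with LPS (250 ng/mL final) plus ATP (1.25 mM final); secreted IL-1B measured by AlphaLISA after 16 hr, decreased signal indicating inhibition.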
# HT1080 IDH1KD tx: HT-1080 IDH1 knockdown cell toxicity (counter line) | HT-1080 IDH1 knockdown viability, ATP luminescence, 48 h | Potency, µM (series often up to 46.1 µM), for the others: at the top dose activity, negative = toxicity, hits mostly cytotoxic | 360,000 compounds, 2% hits | AID 686971;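 also: potency is read from the fitted curve at half-maximal effect; 0% = DMSO wells and -100% = cell-free medium wells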
#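 HT-1080-IDH1KD cells (IDH1 knocked down), 750/well in RPMI with 5% FBS, treated with compound 48 h at 37 degrees C. Viability by CellTiter-Glo luminescence, normalised to DMSO and no-cell wells; concentration-response curves classed.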
# TDP1 cell CPT: growth inhibition of DT40 Tdp1-/-;hTDP1 cells with camptothecin (screen for TDP1 inhibitors); chicken DT40 Tdp1-/-;hTDP1 cells + 20 nM CPT, ATP luminescence, 48 h; Potency, µM (top dose mostly 46.2 µM), without a hit: at the top dose activity change, negative = growth inhibition, most hits filed as inhibitors; 420,000 compounds, 12% hits; AID 686979; also: potency is read from the fitted curve at half-maximal effect; nearly all actives have a fitted effect of over 55% in size
#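 Chicken DT40 Tdp1-/- cells stably complemented with human TDP1 were seeded at 400 cells/well in medium containing 20 nM camptothecin, exposed to pin-transferred compounds, and grown at 37 °C for at least 48 hr. Viability was read as ATP luminescence.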
# An asterisk follows results filed as active; ? = inconclusive; . = not tested or not shown; [ ] = another dose, or the depositor's remark. An excerpt weighted towards active compounds, which were near 19% of everything screened. Unless noted, calls follow the shape of the dose curve; as a rule, active = well fitted curve in the direction sought with a large enough effect; inconclusive = small, poorly fitted or top-dose-only effect, or another doubt; inactive = no such curve, though single readings can be large; an effect the other way counts as inactive or inconclusive. Unless noted, % is scaled to controls: 0 for no effect and ±100 for the full control effect.
SMILES,TDP1 cell noCPT,HT1080NT lethal,ELG1 repair inh,IL1B secr inh,HT1080 IDH1KD tx,TDP1 cell CPT
N#Cc1cccc(S(=O)(=O)NCC(=O)OCC(=O)NCc2ccccc2)c1,13%,9%,23%,-4,-1%,4%
COc1ccccc1NC(=O)CSc1nc(O)c(C/C=C/c2ccccc2)c(=O)[nH]1,-18%,.,.,.,.,-6%
Clc1ccccc1CNCC1CCC(CNCc2ccccc2Cl)CC1 (stereo unspecified),3µM*,.,.,.,.,3µM*
CCN(c1ccc(NC(=O)COC(=O)C(C)N=C2NS(=O)(=O)c3ccccc32)cc1)C(C)C (stereo unspecified),-17%,2%,?,?,-8%,3%
O=S(=O)(Nc1ccc(C(O)(C(F)(F)F)C(F)(F)F)cc1)c1cccc2ccccc12,21µM*,?,.,0,?,16µM*
O=S1(=O)CC(N2CCN(CCO)CC2)CN1Cc1cn(Cc2ccc(F)cc2)nn1 (stereo unspecified),10%,26%,.,17,28%,9%
CC(C)c1onc(C(=O)Nc2sc3c(c2C#N)CCC3)c1[N+](=O)[O-],-6%,-1%,1%,57,1%,-4%
CCn1c(/C(C#N)=N/O)nc2ccccc21,3%,6%,-2%,24,7%,6%
CCOc1nc(Nc2ccc(OC)c(Cl)c2)nc(N2CCN(c3ccc(OC)cc3)CC2)n1,23µM*,0%,18µM*,?,-7%,18µM*
O=C(Nc1ccccc1)C1=C[C@H](c2coc3ccccc3c2=O)C[C@H](OCCCCO)O1,?,-2%,?,-1,-16%,?
Cc1ccccc1S(=O)(=O)N1C[C@H]2[C@H]3C(=O)N(c4ccccc4)C(=O)[C@H]3CC(=O)[C@H]2[C@@H]1c1ccc(Cl)cc1,0%,9%,.,7,30%,-5%
O=C1N=c2ccccc2=C1c1c(O)n(-c2cccc(F)c2)[nH]c1=O,?,0%,-3%,-3,-1%,21µM*
Cc1cc(F)cc(-c2cc(C(=O)NCc3ccco3)[nH]n2)c1,-9%,2%,.,?,0%,8%
O=C(CN1c2ccccc2Sc2ccccc21)NNC(=O)Nc1ccc(Cl)c(Cl)c1,-46%,21µM*,-16%,-92*,?,0%
O=C(CCS(=O)(=O)c1nc(-c2ccc3c(c2)OCO3)cc(C(F)(F)F)n1)Nc1ccccc1F,8.2µM*,.,.,.,.,7.3µM*
COc1ccc(CNC(=O)c2cc(-c3cccs3)nc3ccccc23)c(OC)c1,?,.,.,.,.,2.6µM*
CC1C(c2ccccc2)=NNc2nc3c(c(=O)n(C)c(=O)n3C)n21 (stereo unspecified),12µM*,10%,-2%,26,8%,?
Cc1cccc(-c2nc(NCCCN3CCOCC3)c3ccccc3n2)c1,?,?,?,-29,?,18µM*
O=C(NCc1ccco1)c1cccnc1-c1nc2ccccc2s1,29µM*,2%,-12%,-3,14%,21µM*
CC1CC(C)CN(CCCNC(=O)c2ccc3nc(N4CCCCC4)sc3c2)C1 (stereo unspecified),?,2%,?,-3,-1%,?
O=C(CSc1nc(Nc2ccccc2)nc(N2CCOCC2)n1)N1CCc2ccccc21,18µM*,-6%,?,2,-5%,?
Cc1cc(-c2nc3ncccc3o2)ccc1NC(=S)NC(=O)C(C)C,-21%,11%,-8%,0,15%,2%
Cc1ccc(C)c(OCCC(=O)OCC(=O)N2CCN(S(=O)(=O)c3ccc(Cl)cc3)CC2)c1,?,-2%,?,-15,-3%,?
O=C(CCCCN1CCCCC1)c1ccccc1,-14%,3%,.,-6,12%,-8%
CC(C(=O)Nc1ccc2c(c1)OCCO2)N(C)CC(=O)Nc1ccccc1Br (stereo unspecified),-10%,5%,-14%,-9,9%,-6%
SMILES,TDP1 cell noCPT,HT1080NT lethal,ELG1 repair inh,IL1B secr inh,HT1080 IDH1KD tx,TDP1 cell CPT
CCCN1C(=O)c2ccccc2CC1(C)C(=O)NC1CCCCC1 (stereo unspecified),-24%,.,.,.,.,-23%
COc1ccc(N2CC(NC(=O)c3ccco3)CC2=O)cc1 (stereo unspecified),10%,.,.,.,.,20%
Cc1ccccc1-c1cnc(C(O)c2cc(Cl)cc(Cl)c2)[nH]1 (stereo unspecified),?,?,.,-24,?,?
CNc1nc2ccccc2n1/N=C/c1cccc(OC)c1OC,21µM*,-1%,?,-6,-28%,?
CCOc1ccc(CNC(=O)c2cc(=O)[nH]c3ccc(S(=O)(=O)N4CCCC4)cc23)cc1,-14%,.,.,.,.,2%
Oc1ccc2cc(Br)ccc2c1CN1CCCC1,23µM*,-13%,6%,-58*,-13%,28%
COc1ccccc1NC(=O)CSc1nnc(-c2ccc(C)cc2)o1,-9%,-8%,?,6,-4%,-14%
COc1cc2c(C#CCCO)c(-c3ccc(C#N)cc3)oc(=O)c2cc1OC,?,-14%,21%,0,-17%,-20%
Cn1c(N)c(C(=O)COC(=O)c2cccc(S(=O)(=O)NCc3ccccc3)c2)c(=O)n(C)c1=O,?,-11%,?,30,1%,?
